The record followed here is the supplement of paper PMC10681739.

± gives the standard deviation of the averaged measurements. The full ranking holds about 4,100 sequences; the median of “arbitrary fluorescence units” is about 780, and the highest 2% start at about 22,000. What follows is part of a selection rich in the highest values, with near analogues and random picks from the rest.

The assay concerns the target T1, ETS1 (UniProt P14921).
T1 sequence: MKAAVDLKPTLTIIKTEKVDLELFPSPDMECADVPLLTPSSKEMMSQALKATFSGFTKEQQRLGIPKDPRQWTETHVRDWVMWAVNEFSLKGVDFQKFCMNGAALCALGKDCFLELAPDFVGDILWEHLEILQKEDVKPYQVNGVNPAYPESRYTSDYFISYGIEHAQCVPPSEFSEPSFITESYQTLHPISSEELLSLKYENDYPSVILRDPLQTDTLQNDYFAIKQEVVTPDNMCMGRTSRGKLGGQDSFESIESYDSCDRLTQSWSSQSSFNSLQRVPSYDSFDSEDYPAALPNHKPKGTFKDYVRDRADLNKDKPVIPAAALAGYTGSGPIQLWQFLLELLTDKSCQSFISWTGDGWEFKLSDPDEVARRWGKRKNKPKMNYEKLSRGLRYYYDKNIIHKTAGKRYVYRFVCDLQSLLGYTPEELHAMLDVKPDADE
Description: ETS1 binding intensity (PBM fluorescence), ETS1 alone (arbitrary fluorescence units); higher = stronger binding. Conditions: ETS1 concentration 1 nM; RUNX1 concentration 0 nM. The method, then: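 gcPBM on 36-bp genomic-derived probes (partner site mutated) containing one ETS1 site and no RUNX1 site. Recombinant human ETS1 (1 nM) was incubated alone or with RUNX1 (25 nM) and detected by anti-ETS1 antibody fluorescence. Values are medians over 4 replicate spots (not normalised). The probes sit in constant array flanks that are not printed.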
Sequence CTGACGCATTTCCGGCCTTTGGGGTTGATCGGTCAT yielded an ETS1 binding intensity of 26200. The sequence GGGTCCTTCCGGGTTTTGTGTCGAATCTACGGCGGC showed an ETS1 binding intensity of 7400. The sequence CATCTGTTGTCTCCTTGAAGTCACATCCCACAGGAG registered an ETS1 binding intensity of 438. As to TCGGGCTGCCGAAGAGCAGCTATTTCCTGTCTGCAC, the ETS1 binding intensity was 5010. To CCAGACCCGGCGGAACTACCGTGCCCTCAAGGCAGC belongs 477; to CTCCGCTGTCCCCTGCAGGCACCGAGGGCGGAACCA, 347; to ACAAAAAAATCACACACCCAACGGAAACCATAGAGA, 669. The figure for ACCAACCGGAAGTGATCGTGTCGTGGCCGAAGGAGG is 32300; for CTGTCTGCTTCCCGTGGCCAGCCCTGATCGCGGCCC it is 953. The sequence TTTTTTCCGCCTGTAGGGTCACATTGGGGTTGATTG yielded an ETS1 binding intensity of 2790. To TAGGTTTGGGGTAGAAGCTGCAGGAACTTCCTGTCC belongs 1710; to ACGCGCGCGGGGGAGGTGGCTTCTTCCGGCCGGGCC, 1860; to CGTGTGAGGGGGCGCAAGGCAGCGGCAGCTTCCGCC, 830.

TTCAGGTGACTTCCGGCCGGACCTCTGAGGACGCGG registered an ETS1 binding intensity of 24100 ± 4200.

Sequence TGGCGGGAGAACTTCCCCCTGTGCGCTCGCGACGTG showed an ETS1 binding intensity of 775. To GGCCGACGGGAAGTGTAGTCCGGCCTGCAGTCCGGG belongs 1970; to GTGAGCTTCCCGGCGCGCGGGGGGCGGTGCGCCTTC, 797. To TTGCATGTAGTTTAGGCTGTAGTTTCCTCCTGTAGT belongs 534; to TTTCTGACTTCCTGTGTGCTTCAGAAACCCCAATGA, 25100; to CGGCCTCTTCCGGTCACCTGGCCCGTCGCTGTCCCG, 17300. The sequence CCCGGAGGACGTCCGGCCTCTGTGAGCCGCCACCTT displayed an ETS1 binding intensity of 4500. To TATTTCCTGTGCACAGAAGCAGCTGGGCCGAAGAGT belongs 34400; to CCTGACTTCCTCCTCCCCCTCCCGCCCCAATTCCGC, 4620; to GAAGAGACTCCCGCCACCTTGGCCGTTTCCCCTGAT, 318.

As for CTTAGCGGAAGAGGCGTGACCCAGGCGTACCCCAGG, the ETS1 binding intensity was determined as 1380. The figure for GGCCTACGGGAGGGCCCGCCTTGGCTGCTTCCGCAG is 310; for TGTGTAATCCCCACGACAACCTAGGAAGTGGGAAAA it is 410. The figure for GGTCCAGGAAGACGTCAAGGGCTTGGATTTGTAAAC is 437; for CGGAGCCCAACGACCGGCACTTCCGGGGGGCGGGTG it is 5010. AAGCTTCCTGGCCCTTTAAAAATGGAGGTTCCGCAC displayed an ETS1 binding intensity of 4840. The figure for CTGGGGTCGGGGCGAGGGAGCTGCCGGGGAAGTGAG is 513; for GTTGCAAAGGCGCCTACAACTACTTCCGCTTCTAGT it is 4670; for AGTTGCTAAGGAAATGACTGCCTGCAGCGCCTGGCC it is 610.

Consider CTCCGCGCAGCCCCAGAGACCCTTGGGAAGTGTGGT, for which the ETS1 binding intensity turned out to be 320.

On to GTGTCCTGTGCTCTCCTCTGCGCCACTTCCCTGCCT, for which the ETS1 binding intensity is 623. The figure for GAACTTCCGGGACCACGTGACGTAGAACTACAACAA is 32800; for CCGCGTCCTCAGAGGTCCGGCCGGAAGTCACCTGAA it is 8340 ± 1500; for TGAGCCCTACTTCCGGTGGTGCTGTGCTCTGCCCCT it is 29700. Sequence TTTAAGGTTCATGCTGTACTCAGAACATCCTGTTCT came in with an ETS1 binding intensity of 1150. The figure for TTGCTCCCGGAAGCCCCGCCCGTCCGTGGCTCCTGA is 1350; for CTAGCAGCTTCCGAGGGGGCGGCGGCCGGAGCGAGT it is 784; for GTAGGGCCGGACGGCAGGCTCCGGGATAGCGCCACG it is 416.

Regarding GGATTTTGGGGTAGCGAACCCCGGGGCCGGAAGCAG, the ETS1 binding intensity came to 1080. The sequence CGGGACAGCGACGGGCCAGGTGACCGGAAGAGGCCG returned an ETS1 binding intensity of 1770. To CTTTTTGGTCTGCCAGGCACGGATTTCCGCCCACTC belongs 1270.

Take CGGCCGCCGTTTAGGGCGGCCCCGGAAGCGGGGCGC: the ETS1 binding intensity came out at 531.

With CAGATTTCCGGCTTCTGAGGAGCTGCCCTACCCCAG, the ETS1 binding intensity was determined as 38200. AGTTTCCTGAACTCAGAGCACAGTTCTGGTGCAGAA: the ETS1 binding intensity stood at 6300. In the case of GTCCTCTTCCTGTCCCCCAGGTGGGCATGTGATTTG, the ETS1 binding intensity amounted to 6800. The figure for GGCACTTCCGGTCCTGACCTGAAGCGCTCACCGTCA is 55000. To CCAGGAGGGATGGGGAAGTTCACCAGACACTCCATG belongs 444; to CCTGAGCGCCCGGAAGGAAGGCTGGGGTAGGTTGTC, 756; to AATGAGCCCCAGAACCCTTTTCCTTCCGGCCTGTGC, 1520.

Take GCACCACCGGAAGTAGGGCTCAACCTCCGCTCATTT: the ETS1 binding intensity worked out at 24400.

As for AGGACCGGAAGTGCCCGAGGGCGGCCGGAGAACGGT, the ETS1 binding intensity amounted to 45500. The figure for CCGCGAACAGCAGAATTCCCGCCTTCCGCAGCCCGG is 480 ± 6.2.

Turning to GGCAGGAAAGAGCTGATGCATTTCAACAGCAGCCTG, the ETS1 binding intensity worked out at 477. GAAGTCACATCCTGTCTGTTGGGGCAGGGCACAGAG returned an ETS1 binding intensity of 23500. AGCACCAGTGTTGTCTCTGCTTCCGGTCCTTATGGT returned an ETS1 binding intensity of 7490.

On to ACACCGTGCTTTTCGGTTCCCGGAAGTCCTTCAGGC, for which the ETS1 binding intensity was found to be 1560. The figure for AGGCTCATTTCCTGTTTTCATGTAGTTTAGAGAAAA is 24300; for CCTGCCTTCCGTCTTCCAGGCAGAACGACAGAGAGG it is 1710.
